Assay results taken from PubChem BioAssay (NCI).
Compounds without any hit were thinned out: in the full panel of roughly 83,000, 20% have a hit.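 Negative percent growth values reflect cell death: -40 means 40% of the cells present at the start died, and -100 means all died.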 Unmarked numbers belong to inactive results. Activity calls are given as the source filed them. The calls were made as follows: active = growth percent below 10; inactive = the rest.

system: 786-0 renal; assay: NCI-60 one-dose screen, 48 h (100 = growth as untreated, 0 = no growth, -100 = all killed); details: 10 µM unless noted

SMILES	growth
COc1ccc(-c2cn(-c3cc(OC)c(OC)c(OC)c3)c(=O)n2C(C)=O)cc1	35.4%
O=C1NC(=O)c2c1c1c3ccccc3ccc1c1[nH]c3ccc(Br)cc3c21	30.7%
O=C(Cn1c2c(c3ccccc31)CCCC2)Nc1ccc(-c2nc3ccccc3s2)cc1	109%
COc1ccc(C/C(C)=C(/c2ccc(OCCN3CCCCC3)cc2)c2ccc(OC(=O)NCc3ccccc3)cc2)cc1	-91.6% (active)
CC(C)OC(=O)c1ccc2[nH]c(O)c(C(=Nc3ccc(N(C)C(=O)CN4CCN(C)CC4)cc3)c3ccccc3)c2c1	-92.4% (active)
COc1cc(N2C(=O)[C@H](O)C2c2ccc(SC)cc2)cc(OC)c1OC (stereo not given in full)	11.3%
CCCCOC(=O)OCc1cc(=O)c(O)co1	98.6%
COc1ccc(C2=Nc3c/c(=C\c4c(O)[nH]c5ccc(Cl)cc45)ccc3=N2)cc1	43.6%
O=C(Nc1cccc([N+](=O)[O-])c1)c1cc2ccccc2cc1O	8.07% (active)
O=C(/C=C/c1cn(-c2ccccc2)nc1-c1ccc([N+](=O)[O-])cc1)c1ccc(Cl)cc1	-92.5% (active)
CC(C)CCC[C@@H](C)[C@H]1CC[C@H]2[C@@H]3CC=C4C[C@@H](C(C(=O)O)C(=O)O)CC[C@]4(C)[C@H]3CC[C@]12C	-58.6% (active)
CN(C)CCNC(=O)c1cccc(-c2cnc3ccc(-c4ccc5c(c4)OCO5)nn23)c1	74.2%
N#Cc1c(-c2ccc(Cl)cc2)nc(SCC(=O)NC2=NN=C(c3ccccc3)CS2)[nH]c1=O	93%
Cc1ccc2c3c(c(=O)[nH]c2c1)C1(C(C#N)=C(N)O3)c2cc(Br)ccc2-c2ccc(Br)cc21	-19.5% (active)
CCCCCCC1(C)NCCO1 (stereo not given)	102%
COc1cc(CNS(=O)(=O)c2ccc(C)cc2)ccc1OCc1cn(-c2ccc(F)cc2)nn1	97.2%
Cc1cc(N)c2cc(NC(=O)/C=C\c3ccccc3Cl)ccc2n1	-81.3% (active)
CCOC(=O)C(=Cc1cccc(Br)c1)C(=O)OCC	47.4%
COc1cc(NC(C)CCCNC(C)C)c2ncccc2c1OC (stereo not given)	86.8%
COc1ccc2cc(-c3ccc(NC(C)=O)c(=O)o3)ccc2c1	98.8%

SMILES	growth
COc1cc(CNS(=O)(=O)c2ccc(C)cc2)ccc1OCc1cn(-c2ccc(Br)cc2)nn1	109%
O=S(=O)(NCCNc1cc(-c2c(-c3cccc(O)c3)nc3sccn23)ccn1)c1ccc(C(F)(F)F)cc1	38.6%
COc1ccc(/C=N/C2=C(C#N)C(c3cccc(Cl)c3)c3c(ccc4ccccc34)O2)cc1 (stereo not given)	19.8%
N#CC1C=CN(CC(N)=O)c2ccc3cccnc3c21 (stereo not given)	98.3%
COc1ccc2c(c1)[n+]([O-])c(C(=O)/C=C/C=C(\Cl)c1cc(OC)c(OC)c(OC)c1)c(C)[n+]2[O-]	61.4%
O=S(=O)(Nc1ccc(Cl)cc1)c1ccc(-c2cnc(C3CC3)o2)cc1	41.1%
Cc1nc2c(=O)[nH]c(SCC(=O)Nc3cccc(F)c3)nc2[nH]c1=O	103%
Nc1nc2c([nH]1)c1[nH]c3ccccc3c1c1[nH]c3ccccc3c21	30.9%
O=C(Cn1cc(CN2CCCCCC2)nn1)Nc1ccc2c(ccn2Cc2ccccc2)c1	87.8%
O=C(Nc1cc(Cl)ccc1O)c1ccc(Nc2ccnc(C(F)(F)F)c2)cc1	49%
COc1cccc(NC(=O)Cn2cc(CN3CCN(c4ccnc5cc(Cl)ccc45)CC3)nn2)c1	99.2%
CC(C)(C)n1cc(-c2ccnc(NCCNS(=O)(=O)c3cccc4ccccc34)c2)c(-c2cccc(F)c2)n1	-91.4% (active)
C/C(Nc1ccc(Cl)c(Cl)c1)=C1\CCOC1=O	81.7%
Cc1c(-c2nc3ccc(F)cc3c(=O)[nH]2)c2ccccc2n1C	37.9%
CC(C)n1cnc2c(=S)nc[nH]c21	113%
Oc1c(Cl)cc(Cl)c2ccc(Cn3cc(-c4cc(C(F)(F)F)cc(C(F)(F)F)c4)nn3)nc12	97.3%
COC(=O)c1c2c(c[n+]([O-])c1C)C(=O)C(NCc1ccccc1)=CC2=O	10.5%
COc1ccc2[nH]cc(-c3nc(-c4cn(C)c5c(Cl)nccc45)cs3)c2c1	16.2%
Clc1ccc(CNc2c3ccccc3nc3ccccc23)cc1	35.3%
CCOC(=O)c1cc(-c2ccc([N+](=O)[O-])cc2)n(-c2ccc(C(=O)O)c(O)c2)c1C	71.3%

system: COLO 205 colon; assay: as above; details: 10 µM unless noted

SMILES	growth
COc1ccc(-c2cn(-c3cc(OC)c(OC)c(OC)c3)c(=O)n2C(C)=O)cc1	119%
O=C1NC(=O)c2c1c1c3ccccc3ccc1c1[nH]c3ccc(Br)cc3c21	9.33% (active)
O=C(Cn1c2c(c3ccccc31)CCCC2)Nc1ccc(-c2nc3ccccc3s2)cc1	104%
COc1ccc(C/C(C)=C(/c2ccc(OCCN3CCCCC3)cc2)c2ccc(OC(=O)NCc3ccccc3)cc2)cc1	-90.4% (active)
CC(C)OC(=O)c1ccc2[nH]c(O)c(C(=Nc3ccc(N(C)C(=O)CN4CCN(C)CC4)cc3)c3ccccc3)c2c1	-59.4% (active)
COc1cc(N2C(=O)[C@H](O)C2c2ccc(SC)cc2)cc(OC)c1OC (stereo not given in full)	-53.3% (active)
CCCCOC(=O)OCc1cc(=O)c(O)co1	111%
COc1ccc(C2=Nc3c/c(=C\c4c(O)[nH]c5ccc(Cl)cc45)ccc3=N2)cc1	-9.26% (active)
O=C(Nc1cccc([N+](=O)[O-])c1)c1cc2ccccc2cc1O	-66.1% (active)
O=C(/C=C/c1cn(-c2ccccc2)nc1-c1ccc([N+](=O)[O-])cc1)c1ccc(Cl)cc1	40.2%
CC(C)CCC[C@@H](C)[C@H]1CC[C@H]2[C@@H]3CC=C4C[C@@H](C(C(=O)O)C(=O)O)CC[C@]4(C)[C@H]3CC[C@]12C	-91.1% (active)
CN(C)CCNC(=O)c1cccc(-c2cnc3ccc(-c4ccc5c(c4)OCO5)nn23)c1	74.8%
N#Cc1c(-c2ccc(Cl)cc2)nc(SCC(=O)NC2=NN=C(c3ccccc3)CS2)[nH]c1=O	80.7%
Cc1ccc2c3c(c(=O)[nH]c2c1)C1(C(C#N)=C(N)O3)c2cc(Br)ccc2-c2ccc(Br)cc21	-51.8% (active)
CCCCCCC1(C)NCCO1 (stereo not given)	102%
COc1cc(CNS(=O)(=O)c2ccc(C)cc2)ccc1OCc1cn(-c2ccc(F)cc2)nn1	88%
Cc1cc(N)c2cc(NC(=O)/C=C\c3ccccc3Cl)ccc2n1	-65.9% (active)
CCOC(=O)C(=Cc1cccc(Br)c1)C(=O)OCC	46.6%
COc1cc(NC(C)CCCNC(C)C)c2ncccc2c1OC (stereo not given)	90.6%
COc1ccc2cc(-c3ccc(NC(C)=O)c(=O)o3)ccc2c1	115%

SMILES	growth
COc1cc(CNS(=O)(=O)c2ccc(C)cc2)ccc1OCc1cn(-c2ccc(Br)cc2)nn1	120%
O=S(=O)(NCCNc1cc(-c2c(-c3cccc(O)c3)nc3sccn23)ccn1)c1ccc(C(F)(F)F)cc1	42.6%
COc1ccc(/C=N/C2=C(C#N)C(c3cccc(Cl)c3)c3c(ccc4ccccc34)O2)cc1 (stereo not given)	31.3%
N#CC1C=CN(CC(N)=O)c2ccc3cccnc3c21 (stereo not given)	80.3%
COc1ccc2c(c1)[n+]([O-])c(C(=O)/C=C/C=C(\Cl)c1cc(OC)c(OC)c(OC)c1)c(C)[n+]2[O-]	127%
O=S(=O)(Nc1ccc(Cl)cc1)c1ccc(-c2cnc(C3CC3)o2)cc1	9.01% (active)
Cc1nc2c(=O)[nH]c(SCC(=O)Nc3cccc(F)c3)nc2[nH]c1=O	111%
Nc1nc2c([nH]1)c1[nH]c3ccccc3c1c1[nH]c3ccccc3c21	-81.3% (active)
O=C(Cn1cc(CN2CCCCCC2)nn1)Nc1ccc2c(ccn2Cc2ccccc2)c1	88.9%
O=C(Nc1cc(Cl)ccc1O)c1ccc(Nc2ccnc(C(F)(F)F)c2)cc1	87.9%
COc1cccc(NC(=O)Cn2cc(CN3CCN(c4ccnc5cc(Cl)ccc45)CC3)nn2)c1	112%
CC(C)(C)n1cc(-c2ccnc(NCCNS(=O)(=O)c3cccc4ccccc34)c2)c(-c2cccc(F)c2)n1	-67.9% (active)
C/C(Nc1ccc(Cl)c(Cl)c1)=C1\CCOC1=O	134%
Cc1c(-c2nc3ccc(F)cc3c(=O)[nH]2)c2ccccc2n1C	30.9%
CC(C)n1cnc2c(=S)nc[nH]c21	114%
Oc1c(Cl)cc(Cl)c2ccc(Cn3cc(-c4cc(C(F)(F)F)cc(C(F)(F)F)c4)nn3)nc12	66.4%
COC(=O)c1c2c(c[n+]([O-])c1C)C(=O)C(NCc1ccccc1)=CC2=O	-52.5% (active)
COc1ccc2[nH]cc(-c3nc(-c4cn(C)c5c(Cl)nccc45)cs3)c2c1	32.9%
Clc1ccc(CNc2c3ccccc3nc3ccccc23)cc1	8.58% (active)
CCOC(=O)c1cc(-c2ccc([N+](=O)[O-])cc2)n(-c2ccc(C(=O)O)c(O)c2)c1C	99.1%
